Data as given in PubChem BioAssay (NCI).
Compounds without any hit were thinned out: in the full panel of roughly 79,000, 15% have a hit. Unmarked numbers belong to inactive results. The source made the active and inactive calls. Rule as the data show it: active = growth inhibition above about 70%; inactive = the rest.

Test: NCI Yeast Anticancer Drug Screen. Data for the rad50 strain (AID 155);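 also: 0% = growth of vehicle-only cultures of the same strain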
Settings: S. cerevisiae rad50 strain growth inhibition; at 50.0 µM; stronger effect = higher value
Summary of the method: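 Relative growth inhibition (compound vs vehicle) was measured in yeast with a defined repair-gene alteration.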

Row | SMILES | growth inhibition
1 | CCN(CC)CCOC(=O)C1CCCCC1C(=O)C1CCCCC1 (stereo not given) | 29.4%
2 | O=c1c2cc(Br)ccc2ncn1COCc1ccccc1 | 7.3%
3 | C=C1C(=O)OC2C1CCC(=C)C1CC(O)C(=C)C12 (stereo not given) | 92.2% (active)
4 | CCC(CC)=NNc1ccc([N+](=O)[O-])cc1 | 98.4% (active)
5 | CCN(CC)CCNc1ccc(C)c2oc3ccc(O)cc3c(=O)c12 | 99% (active)
6 | CCOC(=O)C[P+](c1ccc(C)cc1)(c1ccc(C)cc1)c1ccc(C)cc1 | 96.7% (active)
7 | Cc1ccc(C)c(C(=O)/C=C/C(=O)O)c1 | 52.5%
8 | CCCC/C=C(/CCCCOCOCCOC)[Si](C)(C)C | -13.2%
9 | C=C1C2Oc3ccccc3C1N(c1ccccc1)O2 (stereo not given) | 35%
10 | NC(=O)N/N=C1/CC2CCCCC2c2ccccc21 (stereo not given) | 67.8%
11 | CC(CCN)(CCN)[N+](=O)[O-] | 8.3%
12 | COC(=O)/C=C(\NC1CC(OC2C[C@](O)(C(C)=O)Cc3c(O)c4c(c(O)c32)C(=O)c2c(OC)cccc2C4=O)OC(C)C1O)C(=O)OC (stereo not given in full) | 97.5% (active)
13 | CCOc1ccc(N=Nc2ccccc2)cc1 | 1.8%
14 | O=C(CNS(=O)(=O)Cc1ccccc1)NCC(=O)NNc1ccccc1 | 59.5%
15 | CC1(C)c2ccccc2Cc2cc3ccccc3nc21 | 97.8% (active)
16 | CC(=O)Nc1ccc(C(C)(C)c2ccc(C)cc2)cc1 | -4.5%
17 | CC[C@]1(O)C[C@H]2[C@@H]3CCc4cc(OC)ccc4[C@H]3CC[C@]2(C)[C@H]1O | 46%
18 | CCCCSc1nc2c([nH]1)c(=S)n(C)c(=S)n2C | 63.5%
19 | CN(Cc1cc(C(C)(C)C)cc(Br)c1O)Cc1cc(C(C)(C)C)cc(Br)c1O | 72% (active)
20 | Oc1cc2c(cc1C(c1ccc(F)cc1)N1CCCCC1)OCO2 (stereo not given) | 63%

Row | SMILES | growth inhibition
21 | CCCCCCCN(CCCCCCC)CC(O)Cc1cc2c(c3ccccc13)CCCC2 (stereo not given) | 98.8% (active)
22 | Cc1c2ccncc2c(C)c2c1sc1ccccc12 | 89.5% (active)
23 | c1ccc2c(c1)OCC(CNCCNCC1COc3ccccc3O1)O2 (stereo not given) | 72% (active)
24 | CC(C)(C)c1ccc(Sc2ncnc3ccccc23)cc1 | 90.8% (active)
25 | C(#Cc1ccccc1)Sc1ccccc1 | 12.9%
26 | CCOC(=O)NC(NNc1ccc([N+](=O)[O-])cc1[N+](=O)[O-])(C(F)(F)F)C(F)(F)F | 97.3% (active)
27 | O=C1/C(=C/c2cccc(O)c2)COc2ccccc21 | 93.8% (active)
28 | CNC1=C2NC(=O)/C(C)=C\C=C\C(C)C(O)C(C)C(O)C(C)C(OC(C)=O)C(C)C(OC)/C=C/OC3(C)Oc4c(C)c(O)c(c(c4C3=O)C1=O)C2=O (stereo not given) | 52.3%
29 | COc1ccc(Cc2c(-c3ccc(C)cc3)n[nH]c(=O)c2C2C(=O)N(c3ccccc3)N=C2c2ccccc2)cc1 (stereo not given) | 97% (active)
30 | Cc1ccc(Cc2n[nH]c(=O)n2N2C(=O)c3ccccc3C2=O)cc1 | -24.8%
31 | COc1cc2c(c(C3C(=O)N(C)c4ccc(Br)cc43)c1OC)OCO2 (stereo not given) | 4.3%
32 | CCCCCCCCC1N(C)CCCN1C | 99.5% (active)
33 | C1=Cc2ccccc2/C1=C/c1ccccc1 | 86.3% (active)
34 | COC(=O)c1ccc2ccccc2c1C(=O)c1ccc(F)cc1 | 96.8% (active)
35 | CCNC(=S)N/N=C(/C)c1cccc(/C(C)=N\NC(=S)NCC)n1 | 57.5%
36 | c1ccc2c(c1)ccc1ncccc12 | 81.8% (active)
37 | Cc1nc(N)nn1C | 2.9%
38 | COC(=O)C1=C(C)NC(C)=C(C(=O)OC)C1c1ccc(NCc2ccccc2)c([N+](=O)[O-])c1 | 16.9%
39 | CCc1ccccc1NC(=O)C(C#N)C1=C(Cl)C(=O)c2ccccc2C1=O (stereo not given) | 97.2% (active)
40 | O=C(O)c1ccc2ccccc2c1C(=O)c1cccc2ccccc12 | 86.8% (active)

Test: NCI Yeast Anticancer Drug Screen. Data for the mec2-1 strain (AID 157)
Settings: S. cerevisiae mec2-1 strain, at 5.0 µM (retest, dose inferred, filed as 0.5), stronger effect = higher value
Summary of the method: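 Using mec2-1 yeast: add compound, measure growth, express inhibition versus vehicle-treated cultures.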

Row | SMILES | growth inhibition
41 | CCN(CC)CCOC(=O)C1CCCCC1C(=O)C1CCCCC1 (stereo not given) | -3%
42 | O=c1c2cc(Br)ccc2ncn1COCc1ccccc1 | 11%
43 | C=C1C(=O)OC2C1CCC(=C)C1CC(O)C(=C)C12 (stereo not given) | 11%
44 | CCC(CC)=NNc1ccc([N+](=O)[O-])cc1 | 15%
45 | CCN(CC)CCNc1ccc(C)c2oc3ccc(O)cc3c(=O)c12 | 27%
46 | CCOC(=O)C[P+](c1ccc(C)cc1)(c1ccc(C)cc1)c1ccc(C)cc1 | 17%
47 | Cc1ccc(C)c(C(=O)/C=C/C(=O)O)c1 | 22%
48 | CCCC/C=C(/CCCCOCOCCOC)[Si](C)(C)C | -5%
49 | C=C1C2Oc3ccccc3C1N(c1ccccc1)O2 (stereo not given) | 8%
50 | NC(=O)N/N=C1/CC2CCCCC2c2ccccc21 (stereo not given) | -4%
51 | CC(CCN)(CCN)[N+](=O)[O-] | -1%
52 | COC(=O)/C=C(\NC1CC(OC2C[C@](O)(C(C)=O)Cc3c(O)c4c(c(O)c32)C(=O)c2c(OC)cccc2C4=O)OC(C)C1O)C(=O)OC (stereo not given in full) | 15%
53 | CCOc1ccc(N=Nc2ccccc2)cc1 | -25%
54 | O=C(CNS(=O)(=O)Cc1ccccc1)NCC(=O)NNc1ccccc1 | 1%
55 | CC1(C)c2ccccc2Cc2cc3ccccc3nc21 | -4%
56 | CC(=O)Nc1ccc(C(C)(C)c2ccc(C)cc2)cc1 | 0%
57 | CC[C@]1(O)C[C@H]2[C@@H]3CCc4cc(OC)ccc4[C@H]3CC[C@]2(C)[C@H]1O | -6%
58 | CCCCSc1nc2c([nH]1)c(=S)n(C)c(=S)n2C | 20%
59 | CN(Cc1cc(C(C)(C)C)cc(Br)c1O)Cc1cc(C(C)(C)C)cc(Br)c1O | -2%
60 | Oc1cc2c(cc1C(c1ccc(F)cc1)N1CCCCC1)OCO2 (stereo not given) | -5%

Row | SMILES | growth inhibition
61 | CCCCCCCN(CCCCCCC)CC(O)Cc1cc2c(c3ccccc13)CCCC2 (stereo not given) | 17%
62 | Cc1c2ccncc2c(C)c2c1sc1ccccc12 | 38%
63 | c1ccc2c(c1)OCC(CNCCNCC1COc3ccccc3O1)O2 (stereo not given) | 69%
64 | CC(C)(C)c1ccc(Sc2ncnc3ccccc23)cc1 | 21%
65 | C(#Cc1ccccc1)Sc1ccccc1 | -9%
66 | CCOC(=O)NC(NNc1ccc([N+](=O)[O-])cc1[N+](=O)[O-])(C(F)(F)F)C(F)(F)F | -3%
67 | O=C1/C(=C/c2cccc(O)c2)COc2ccccc21 | 34%
68 | CNC1=C2NC(=O)/C(C)=C\C=C\C(C)C(O)C(C)C(O)C(C)C(OC(C)=O)C(C)C(OC)/C=C/OC3(C)Oc4c(C)c(O)c(c(c4C3=O)C1=O)C2=O (stereo not given) | -2%
69 | COc1ccc(Cc2c(-c3ccc(C)cc3)n[nH]c(=O)c2C2C(=O)N(c3ccccc3)N=C2c2ccccc2)cc1 (stereo not given) | 99% (active)
70 | Cc1ccc(Cc2n[nH]c(=O)n2N2C(=O)c3ccccc3C2=O)cc1 | 9%
71 | COc1cc2c(c(C3C(=O)N(C)c4ccc(Br)cc43)c1OC)OCO2 (stereo not given) | 2%
72 | CCCCCCCCC1N(C)CCCN1C | -51%
73 | C1=Cc2ccccc2/C1=C/c1ccccc1 | -32%
74 | COC(=O)c1ccc2ccccc2c1C(=O)c1ccc(F)cc1 | 2%
75 | CCNC(=S)N/N=C(/C)c1cccc(/C(C)=N\NC(=S)NCC)n1 | 10%
76 | c1ccc2c(c1)ccc1ncccc12 | 3%
77 | Cc1nc(N)nn1C | 0%
78 | COC(=O)C1=C(C)NC(C)=C(C(=O)OC)C1c1ccc(NCc2ccccc2)c([N+](=O)[O-])c1 | 0%
79 | CCc1ccccc1NC(=O)C(C#N)C1=C(Cl)C(=O)c2ccccc2C1=O (stereo not given) | 71% (active)
80 | O=C(O)c1ccc2ccccc2c1C(=O)c1cccc2ccccc12 | 1%
